What all share (assay): DAPPL (digital affinity profiling via proximity ligation, sequencing); 10 mM Tris-HCl pH 7.5, 50 mM NaCl, 1 mM DTT, 4% glycerol, room temperature, 30 min; GST-TFs on glutathione beads, 16-mer random dsDNA library, 0.1% formaldehyde crosslink after washing; high values mean tight binding
Holding throughout (conditions): protein: recombinant; tags: N-terminal GST; dsDNA, one strand shown

Test [1] deals with T1, FLI1 (Homo sapiens, UniProt Q01543 1-452).
T1 sequence: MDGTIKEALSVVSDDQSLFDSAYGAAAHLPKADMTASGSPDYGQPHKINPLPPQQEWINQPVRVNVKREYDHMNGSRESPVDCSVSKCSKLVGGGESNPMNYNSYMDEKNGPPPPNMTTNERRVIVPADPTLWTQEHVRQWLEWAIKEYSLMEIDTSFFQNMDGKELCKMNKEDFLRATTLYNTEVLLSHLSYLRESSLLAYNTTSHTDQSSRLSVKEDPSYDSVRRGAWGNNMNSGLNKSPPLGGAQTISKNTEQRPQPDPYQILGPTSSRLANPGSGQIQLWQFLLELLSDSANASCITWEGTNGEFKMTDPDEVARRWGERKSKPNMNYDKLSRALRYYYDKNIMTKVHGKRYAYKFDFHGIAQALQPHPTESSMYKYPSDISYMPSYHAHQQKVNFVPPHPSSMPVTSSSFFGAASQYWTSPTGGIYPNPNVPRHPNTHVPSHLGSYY
The method, boiled down: (§1)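 Human transcription factors fused to GST were expressed in yeast, captured on glutathione beads, given DNA barcodes and pooled with a GST-only negative control. Pools were incubated with 200 nmole of a 16-mer random double-stranded DNA library in Tris/NaCl/DTT/glycerol buffer at room temperature for 30 min. They were then washed, crosslinked with 0.1% formaldehyde, proximity-ligated (BsaI/T4 ligase, 1 h, 37 °C), PCR-amplified and sequenced on an Illumina NextSeq500. Binding signal is each 6-mer's read frequency for a factor divided by its frequency for the GST control.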

The target in test [2] is T2, GABPA (Homo sapiens, UniProt Q06546 1-454).
T2 sequence: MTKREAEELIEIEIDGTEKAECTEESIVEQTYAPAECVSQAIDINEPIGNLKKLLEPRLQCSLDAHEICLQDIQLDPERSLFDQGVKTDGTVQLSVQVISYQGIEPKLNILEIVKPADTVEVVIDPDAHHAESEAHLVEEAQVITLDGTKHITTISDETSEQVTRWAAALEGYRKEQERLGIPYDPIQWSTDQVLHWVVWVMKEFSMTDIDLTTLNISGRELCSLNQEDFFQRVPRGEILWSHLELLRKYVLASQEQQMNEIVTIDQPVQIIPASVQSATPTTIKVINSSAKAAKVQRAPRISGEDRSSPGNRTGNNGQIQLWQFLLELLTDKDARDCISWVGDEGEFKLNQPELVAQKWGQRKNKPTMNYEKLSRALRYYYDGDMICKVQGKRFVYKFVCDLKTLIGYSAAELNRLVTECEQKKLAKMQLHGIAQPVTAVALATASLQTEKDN
Put shortly:
as §1

Test [3] addresses ELF1 (Homo sapiens, UniProt P32519 1-619). Put shortly:
as §1

Test [4] deals with SPIB (Homo sapiens, UniProt Q01892 1-262). The method, boiled down: as §1
Chain of SPIB (Q01892 whole entry): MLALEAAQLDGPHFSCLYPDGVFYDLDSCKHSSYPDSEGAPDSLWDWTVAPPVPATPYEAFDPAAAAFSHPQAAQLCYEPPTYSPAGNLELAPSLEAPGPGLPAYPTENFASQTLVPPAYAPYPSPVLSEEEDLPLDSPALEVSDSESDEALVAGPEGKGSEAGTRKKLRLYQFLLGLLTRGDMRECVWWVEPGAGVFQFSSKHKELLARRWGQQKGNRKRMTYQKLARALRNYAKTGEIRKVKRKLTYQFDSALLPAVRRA
Test [5] addresses ELF4 (Homo sapiens, UniProt Q99607 1-663). Put shortly:
as §1

Test [6] addresses T3, ETV2 (Homo sapiens, UniProt O00321 1-342).
T3 sequence: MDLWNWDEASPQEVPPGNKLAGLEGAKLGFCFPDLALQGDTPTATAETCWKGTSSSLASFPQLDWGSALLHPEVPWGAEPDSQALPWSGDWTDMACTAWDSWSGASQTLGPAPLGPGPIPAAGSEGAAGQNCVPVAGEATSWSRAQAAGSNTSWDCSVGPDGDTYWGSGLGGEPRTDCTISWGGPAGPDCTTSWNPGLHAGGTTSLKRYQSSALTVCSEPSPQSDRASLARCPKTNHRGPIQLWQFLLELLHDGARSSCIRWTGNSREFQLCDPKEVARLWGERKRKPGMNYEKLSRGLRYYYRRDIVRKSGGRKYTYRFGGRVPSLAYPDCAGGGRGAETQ
Put shortly:
as §1

Test [7] addresses T4, ELF3 (Homo sapiens, UniProt P78545 1-371).
T4 sequence: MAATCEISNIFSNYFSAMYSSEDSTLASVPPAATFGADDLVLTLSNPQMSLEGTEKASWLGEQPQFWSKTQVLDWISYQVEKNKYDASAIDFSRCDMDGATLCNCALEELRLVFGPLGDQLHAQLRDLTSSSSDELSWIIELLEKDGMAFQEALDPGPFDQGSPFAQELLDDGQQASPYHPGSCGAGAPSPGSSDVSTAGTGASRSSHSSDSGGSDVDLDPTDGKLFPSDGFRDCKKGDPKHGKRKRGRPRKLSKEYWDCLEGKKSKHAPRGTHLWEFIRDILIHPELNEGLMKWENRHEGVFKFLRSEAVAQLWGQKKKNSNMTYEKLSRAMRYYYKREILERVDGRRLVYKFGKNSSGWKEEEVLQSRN
Put shortly:
as §1

In test [8] the target is ETV1 (Homo sapiens, UniProt P50549 1-477). The method, boiled down: as §1
Chain of ETV1 (P50549 whole entry): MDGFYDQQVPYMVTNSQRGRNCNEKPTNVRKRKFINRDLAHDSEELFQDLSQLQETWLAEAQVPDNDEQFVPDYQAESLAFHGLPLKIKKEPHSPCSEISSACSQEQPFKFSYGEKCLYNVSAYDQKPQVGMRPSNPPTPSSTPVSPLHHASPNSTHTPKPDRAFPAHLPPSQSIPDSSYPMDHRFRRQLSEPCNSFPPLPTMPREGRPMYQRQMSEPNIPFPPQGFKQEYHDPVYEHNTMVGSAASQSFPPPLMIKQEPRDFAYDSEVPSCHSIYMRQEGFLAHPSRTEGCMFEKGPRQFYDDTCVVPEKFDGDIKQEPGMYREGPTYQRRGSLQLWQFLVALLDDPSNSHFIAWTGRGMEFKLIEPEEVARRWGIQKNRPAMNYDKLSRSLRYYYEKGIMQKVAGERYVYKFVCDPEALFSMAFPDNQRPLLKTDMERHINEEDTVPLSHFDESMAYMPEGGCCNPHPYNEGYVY
Test [9] concerns the target T5, ERF (Homo sapiens, UniProt P50548 1-548).
T5 sequence: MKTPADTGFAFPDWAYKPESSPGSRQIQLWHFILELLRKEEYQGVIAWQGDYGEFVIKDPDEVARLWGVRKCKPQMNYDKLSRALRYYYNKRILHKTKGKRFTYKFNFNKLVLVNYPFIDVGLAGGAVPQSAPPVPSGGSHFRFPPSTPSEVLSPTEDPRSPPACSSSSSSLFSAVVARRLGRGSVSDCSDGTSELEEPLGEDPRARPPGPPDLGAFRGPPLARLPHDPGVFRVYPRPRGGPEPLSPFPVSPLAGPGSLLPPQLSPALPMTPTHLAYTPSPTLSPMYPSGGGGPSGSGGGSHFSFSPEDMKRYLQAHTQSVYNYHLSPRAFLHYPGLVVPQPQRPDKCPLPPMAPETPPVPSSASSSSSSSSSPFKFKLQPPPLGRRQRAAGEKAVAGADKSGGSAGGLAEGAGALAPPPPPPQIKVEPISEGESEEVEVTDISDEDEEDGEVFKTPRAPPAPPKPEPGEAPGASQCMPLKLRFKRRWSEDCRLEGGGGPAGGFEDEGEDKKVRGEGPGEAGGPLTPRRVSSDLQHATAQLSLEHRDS
Put shortly: as §1

The target of test [10] is T6, ETV3L (Homo sapiens, UniProt Q6ZN32 1-361).
T6 sequence: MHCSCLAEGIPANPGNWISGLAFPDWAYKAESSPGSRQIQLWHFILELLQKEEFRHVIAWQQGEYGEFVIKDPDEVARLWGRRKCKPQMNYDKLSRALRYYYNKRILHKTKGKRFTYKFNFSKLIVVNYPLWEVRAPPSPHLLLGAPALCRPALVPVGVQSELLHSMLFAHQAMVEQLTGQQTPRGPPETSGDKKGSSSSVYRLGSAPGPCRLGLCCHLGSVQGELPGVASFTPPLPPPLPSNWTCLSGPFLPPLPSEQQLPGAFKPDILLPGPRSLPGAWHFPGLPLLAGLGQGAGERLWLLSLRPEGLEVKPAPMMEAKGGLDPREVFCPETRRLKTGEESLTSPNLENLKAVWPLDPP
Put shortly:
as §1

Test [11] addresses T7, ETV7 (Homo sapiens, UniProt Q9Y603 1-341).
T7 sequence: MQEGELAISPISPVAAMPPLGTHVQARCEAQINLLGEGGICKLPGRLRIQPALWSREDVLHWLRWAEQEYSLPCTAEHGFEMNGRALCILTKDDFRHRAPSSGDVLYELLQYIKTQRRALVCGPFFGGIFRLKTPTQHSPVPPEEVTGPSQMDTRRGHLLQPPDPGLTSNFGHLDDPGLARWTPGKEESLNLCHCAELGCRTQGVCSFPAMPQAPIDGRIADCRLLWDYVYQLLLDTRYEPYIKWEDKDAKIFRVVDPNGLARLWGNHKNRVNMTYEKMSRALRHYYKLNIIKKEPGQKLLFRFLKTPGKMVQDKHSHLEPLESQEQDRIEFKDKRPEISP
The method, boiled down:
as §1

The target in test [12] is ETV6 (Homo sapiens, UniProt P41212 1-452). The method, boiled down: as §1
Chain of ETV6 (P41212 whole entry): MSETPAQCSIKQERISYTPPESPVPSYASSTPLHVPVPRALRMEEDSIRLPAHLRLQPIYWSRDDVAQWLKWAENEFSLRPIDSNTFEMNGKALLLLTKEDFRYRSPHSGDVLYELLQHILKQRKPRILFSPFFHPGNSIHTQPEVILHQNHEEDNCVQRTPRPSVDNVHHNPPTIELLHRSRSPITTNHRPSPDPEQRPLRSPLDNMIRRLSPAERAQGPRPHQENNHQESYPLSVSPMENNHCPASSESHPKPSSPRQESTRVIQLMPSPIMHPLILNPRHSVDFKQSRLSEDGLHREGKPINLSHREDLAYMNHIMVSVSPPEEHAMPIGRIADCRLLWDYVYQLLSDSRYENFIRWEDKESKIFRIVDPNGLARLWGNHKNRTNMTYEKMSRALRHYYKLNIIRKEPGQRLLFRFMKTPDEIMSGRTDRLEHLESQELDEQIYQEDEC

Binding signal data for one sequence are collected here from article PMC7862700, “An all-to-all approach to the identification of sequence-specific readers for epigenetic DNA modifications on cytosine”.

Chain of ELF1 (P32519 whole entry): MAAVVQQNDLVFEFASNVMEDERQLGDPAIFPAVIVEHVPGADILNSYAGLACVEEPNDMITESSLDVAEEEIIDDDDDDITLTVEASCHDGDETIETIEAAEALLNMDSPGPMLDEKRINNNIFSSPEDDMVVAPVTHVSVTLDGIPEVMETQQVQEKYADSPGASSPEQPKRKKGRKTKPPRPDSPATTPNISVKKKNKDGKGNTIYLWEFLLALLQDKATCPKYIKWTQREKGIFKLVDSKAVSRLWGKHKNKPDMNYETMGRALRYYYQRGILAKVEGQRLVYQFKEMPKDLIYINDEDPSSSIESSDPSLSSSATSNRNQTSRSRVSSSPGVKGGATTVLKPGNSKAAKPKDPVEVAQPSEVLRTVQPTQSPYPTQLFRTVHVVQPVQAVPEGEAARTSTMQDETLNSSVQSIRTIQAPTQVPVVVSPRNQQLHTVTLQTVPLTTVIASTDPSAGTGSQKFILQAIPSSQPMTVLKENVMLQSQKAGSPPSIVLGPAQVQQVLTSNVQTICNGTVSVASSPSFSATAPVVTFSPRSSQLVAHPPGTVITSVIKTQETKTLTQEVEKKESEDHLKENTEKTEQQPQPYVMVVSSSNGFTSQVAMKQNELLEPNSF
Chain of ELF4 (Q99607 whole entry): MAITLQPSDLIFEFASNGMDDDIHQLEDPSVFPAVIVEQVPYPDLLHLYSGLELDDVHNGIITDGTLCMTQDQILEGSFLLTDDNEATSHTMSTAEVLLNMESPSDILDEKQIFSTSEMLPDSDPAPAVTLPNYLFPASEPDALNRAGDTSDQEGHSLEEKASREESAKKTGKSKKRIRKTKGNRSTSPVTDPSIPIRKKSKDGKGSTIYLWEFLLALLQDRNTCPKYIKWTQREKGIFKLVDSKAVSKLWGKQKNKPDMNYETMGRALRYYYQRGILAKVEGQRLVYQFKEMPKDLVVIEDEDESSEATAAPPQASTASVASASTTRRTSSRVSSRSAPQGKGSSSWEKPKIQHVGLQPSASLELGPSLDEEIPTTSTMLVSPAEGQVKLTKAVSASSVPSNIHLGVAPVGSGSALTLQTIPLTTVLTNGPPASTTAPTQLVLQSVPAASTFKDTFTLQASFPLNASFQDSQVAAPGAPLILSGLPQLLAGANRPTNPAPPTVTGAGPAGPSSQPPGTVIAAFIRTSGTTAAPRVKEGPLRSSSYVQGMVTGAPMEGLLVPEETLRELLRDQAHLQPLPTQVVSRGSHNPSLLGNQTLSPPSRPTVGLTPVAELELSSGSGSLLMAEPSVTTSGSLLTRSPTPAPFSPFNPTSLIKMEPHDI

In the case of CGTACG, the binding signal is 1 fold enrichment (6-mer frequency, TF over GST control) in test [1]; 1.03 fold enrichment (6-mer frequency, TF over GST control) in test [2]; 1.07 fold enrichment (6-mer frequency, TF over GST control) in test [3]; 1.01 fold enrichment (6-mer frequency, TF over GST control) in test [4]; 1.07 fold enrichment (6-mer frequency, TF over GST control) in test [5]; 1.19 fold enrichment (6-mer frequency, TF over GST control) in test [6]. Besides, the binding signal in test [7] is 1.01 fold enrichment (6-mer frequency, TF over GST control); in test [8], 1.1 fold enrichment (6-mer frequency, TF over GST control); in test [9], 1.04 fold enrichment (6-mer frequency, TF over GST control); in test [10], 1.08 fold enrichment (6-mer frequency, TF over GST control); in test [11] it was 1.06 fold enrichment (6-mer frequency, TF over GST control); in test [12], 1.06 fold enrichment (6-mer frequency, TF over GST control).
